High-throughput results deposited in PubChem by Broad Institute.
Compounds with a hit are over-represented: about 3.9% of the library has one in this group of screens.
HSF1 activator = increases HSF-1 driven luciferase reporter signal; activation, % at 9 µM; NIH3T3-HGL HSF-1 luciferase reporter, MG132, 8 h; 100% = twice DMSO control signal; hit rate 1.7% among 300,000;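 active = mean replicate activation of at least 50% with a set share of replicates each reaching 50%; inconclusive = only one of those two conditions met; inactive = mean below 50% and too few replicates reaching it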;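 note: 0% = median of the neutral control wells and 100% = twice that signal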
Wnt bcat act = Wnt/beta-catenin pathway activation | Wnt/beta-catenin reporter cell assay, activator, plate reader | activation, % at 9.35 µM | hit rate 1.2% among 300,000 | AID 743398; in the data active = activation above about 30%, passing the limit was not always enough; inconclusive = no clear call, values can overlap the other calls;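 note: 0% = neutral control wells and 100% = positive control wells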
HSF1 inh = HSF1 inhibition | NIH3T3-HGL HSE-luciferase, MG132-induced, luminescence 8 h; stronger effect = lower value | activity change, negative = inhibition, % at 7.5 µM (by protocol) | hit rate 0.77% among 300,000;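 active = more than half of replicate wells show activity change below -50%, luminescence cut by over half; inconclusive = some wells, but at most half, below -50%; inactive = no replicate well below -50%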;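 note: luciferase reports HSF-1 transcriptional activity via heat shock element; 0% = median of DMSO wells and -100% = zero luminescence signal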
MITF TRPM1 HTS = MITF TRPM1 promoter activation in melanoma cells; SK-MEL-5 TRPM1-promoter luciferase, 24 h; % of positive control, neutral wells = 0; activation, % at 12.5 µM; hit rate 0.75% among 300,000;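 active = mean activation of at least 80% with every replicate also reaching 80%; inconclusive = mean reaches 80% but some replicate falls short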;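 note: 0% = neutral control wells and 100% = parthenolide positive control wells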
esBAF inh = blocks esBAF chromatin remodeling in mouse ES cells; Bmi1-luciferase knock-in reporter, 24 h; 100% = twice the neutral-well signal; reporter increase, % at 12.5 µM; hit rate 2% among 350,000; in the data active = activation above about 40%; inconclusive = no clear call, values can overlap the other calls;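 note: 0% = median of the plate's neutral control wells and 100% = double that signal; a rise in the Bmi1 reporter signal indicates esBAF inhibition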
* = called active by the depositor; ? = inconclusive; / = no result given.

SMILES | HSF1 activator | Wnt bcat act | HSF1 inh | MITF TRPM1 HTS | esBAF inh
CNC(C)C#Cc1ccc2oc3cc(C)c(C)cc3c(=O)c2c1 (stereo unspecified) | ? | 18.4 | 34.3 | 24.4 | ?
O=C(C1CCC1)N1C[C@H]2[C@@H](c3ccccc31)[C@@H](CO)N2C(=O)Nc1cccc(F)c1 | / | / | / | / | -2.1
C[C@@H]1CN([C@@H](C)CO)C(=O)c2cc(-c3cncnc3)cnc2O[C@H]1CN(C)CC1CCOCC1 | / | / | / | / | -7.6
CCCNC(=O)N1[C@H](CO)[C@@H]2c3ccccc3N(C(=O)Nc3cccc(F)c3)C[C@@H]21 | / | / | / | / | -3.8
CC(C)NC(=S)Nc1ccc(S(=O)(=O)Nc2ncccn2)cc1 | 15.7 | -0.6 | -0.5 | -5.5 | /
c1ccc(Cc2cc(-c3ccccc3)on2)cc1 | 70.7* | / | 23.5 | / | 66.3*
Oc1ccc(-c2csc(Nc3ncccn3)n2)cc1 | 59.6* | -1.8 | 44.4 | 94.6* | 28.3
C[C@H]1CN([C@@H](C)CO)C(=O)c2cccc(NC(=O)Nc3cccc4ccccc34)c2O[C@H]1CN(C)CC1CCCCC1 | / | / | / | / | 3.6
Cc1ccc2c(c1)c1c(n2C)C(C(N)=O)CCC1 (stereo unspecified) | 9.7 | 3.6 | -9.9 | -2.0 | -0.5
O=C(Nc1cccc2cccnc12)c1ccc2c(c1)OCCO2 | 5.1 | 3.8 | 15.0 | 54.8 | 47.8*
Cc1c(C(=O)Nc2nccs2)oc2ccc(Br)cc12 | / | 1.3 | / | 29.7 | 72.4*
Cc1cccc(C(C#N)c2ccc(Cl)nn2)c1 (stereo unspecified) | 73.9* | -1.7 | 24.9 | 2.6 | /
O=C(C[C@H]1CC[C@@H]2[C@H](COC[C@@H](O)CN2Cc2cccc(F)c2)O1)NCc1ccncc1 | / | / | / | / | 3.8
CCC(=O)Nc1nnc(/C=C/c2ccc(OC)cc2)s1 | 29.6 | 34.0* | 22.1 | / | /
COc1ccc(C2=CC(=O)CC(C)(C)C2=O)cc1 | / | -0.3 | / | / | /
O=C(C[C@H]1CC[C@H]2[C@@H](COC[C@@H](O)CN2C(=O)c2ccccc2F)O1)N1CCN(c2ccccc2)CC1 | / | / | / | / | 1.7
Cc1c(C(=O)N2CCN(C(=O)c3ccccc3)CC2)oc2ccc(F)cc12 | / | 3.4 | / | -19.5 | -2.6
C[C@H]1CN([C@@H](C)CO)C(=O)Cc2cc(NC(=O)CCCN(C)C)ccc2O[C@@H]1CN(C)C(=O)Nc1ccc2c(c1)OCO2 | / | / | / | / | -1.5
O=[N+]([O-])c1ccc(N/N=C/c2cccs2)nc1 | 36.6 | 55.9* | 23.1 | 108.8* | /
CN(C)CCCNC(=O)C[C@@H]1CC[C@@H]2[C@H](COc3ccc(NC(=O)NC4CCCC4)cc3C(=O)N2C)O1 | / | / | / | / | 17.5
C[C@@H]1CN([C@H](C)CO)C(=O)Cc2cc(NS(=O)(=O)c3cn(C)cn3)ccc2O[C@@H]1CN(C)S(=O)(=O)c1cccs1 | / | / | / | / | -1.1
O=S(=O)(c1ccc(F)cc1)N1CC[C@H]2[C@H](CO)Nc3ccc(Br)cc3[C@H]21 | / | / | / | / | -2.2
COc1ccc(CCNC(=O)/C(C#N)=C2\N=C(NC(=O)c3ccco3)c3ccccc32)cc1 | 17.1 | 0.3 | 2.7 | / | 2.2
Cc1ccc(C(=O)NCCOc2cccc(C)c2)cc1 | 58.7* | 5.3 | 34.3 | 49.1 | 30.5
O=C(NCC[C@H]1CC[C@H](NC(=O)C2CC2)[C@@H](CO)O1)c1cnccn1 | / | / | / | / | -2.3
SMILES | HSF1 activator | Wnt bcat act | HSF1 inh | MITF TRPM1 HTS | esBAF inh
C(/C=C/c1ccccc1)=N/N1CCN(c2ccccc2)CC1 | 28.9 | -1.0 | 13.9 | 94.1* | ?
O=C(C[C@@H]1CC[C@@H](NC(=O)c2ccncc2)[C@H](CO)O1)NCC1CC1 | / | / | / | / | 5.6
Cc1nnnn1/C(=C\c1ccccc1)C(=O)OCC(=O)Nc1cccc(S(=O)(=O)N(C)C)c1 | / | -2.9 | / | -45.3 | 24.9
CCOCCCNC(=O)C(c1ccc(Cl)cc1)N1CCC2(CC1)OCCO2 (stereo unspecified) | -5.4 | 60.5* | 4.6 | 3.6 | -16.4
CC(=O)Nc1cccc(C(=O)OCC(=O)c2ccccc2Cl)c1 | 84.8* | 46.7* | 39.4 | 52.1 | /
C[C@@H](O)C#Cc1cnc2c(c1)C(=O)N([C@@H](C)CO)C[C@H](C)[C@@H](CN(C)Cc1cccc(F)c1)O2 | / | / | / | / | 2.7
CC(C)Cc1cc(C(=O)Nc2cccc(O)c2)no1 | 20.8 | 18.3 | 7.7 | 7.8 | -27.2
COc1ccc(-c2nc(-c3ccccn3)no2)cc1 | -79.5 | -29.5 | -77.8* | -84.7 | /
O=C(O)C(=O)Nc1nc(-c2ccc3c(c2)OCCO3)cs1 | -7.5 | 6.4 | -8.1 | 0.3 | 17.6
